This is an account of results in the supplement of paper PMC13380429.

The subject of assay [1] is Vero E6 infected with SARS-CoV-2. The experiment in a line: morphology score (similarity to uninfected cells); higher = more like uninfected cells. The note with it: 24 h.
Assay [2] has the same test system. Kind of assay: SARS-CoV-2 infection rate relative to infected DMSO; higher = more infection, active = 60 or less. The note with it: 24 h.

The molecule `O=C(NC1CCOCC1)c1ccc(-c2cc(-c3c[nH]nc3-c3ccccn3)ccn2)cc1` (10 µM) returned a morphology score in assay [1] of -0.0411. In assay [2], the SARS-CoV-2 infection rate is 114% (inactive).
The molecule `c1ccc([C@H]2CNCc3ccccc32)cc1` [4-phenyl-1,2,3,4-tetrahydroisoquinoline] (10 µM) yielded a morphology score in assay [1] of -0.263. Moreover, the SARS-CoV-2 infection rate in assay [2] is 114% (inactive).
Taken in the same sequence, the figures for `CCCCCCCCCCCCCCCC[n+]1ccccc1` [cetylpyridinium] (0.833333 µM) were 0.0939 and 86% (inactive).
Taken in the same sequence, the figures for `CCCCC/N=c1\ccn(Cc2ccccc2)c2ccccc12` (10 µM) were 0.0295 and 108% (inactive).
Taken in the same sequence, the figures for `Cc1oc(=O)oc1COC(=O)C1=C([C@H]2CCCO2)S[C@@H]2[C@@H]([C@@H](C)O)C(=O)N12` [faropenem-medoxomil] (10 µM) were -0.119 and 114% (inactive).
For `Cc1cc(SCc2sc(-c3ccc(C(F)(F)F)cc3)nc2C)ccc1OCC(=O)O` (10 µM), the morphology score in assay [1] was 0.0978. Further, the SARS-CoV-2 infection rate in assay [2] is 98.5% (inactive).
Taken in the same sequence, the figures for `Cc1cc2c(cc1C(F)(F)F)N(C(=O)Nc1ccc(Oc3cccnc3C)nc1)CC2` (10 µM) were 0.281 and 90.5% (inactive).
In turn, `CSc1ccc2c(c1)N(CCC1CCCCN1C)c1ccccc1S2` (stereo not given) [thioridazine] (0.833333 µM) registered a morphology score in assay [1] of 0.304. Further, the SARS-CoV-2 infection rate in assay [2] was 109% (inactive).
The matching figures for `CN(C)c1cccc(-c2c3c(=O)n(-c4ccccc4Cl)[nH]c3cc(=O)n2C)c1` (10 µM): 0.165 and 112% (inactive).
The molecule `COc1cccc(OC)c1-c1ccc(C[C@H](NC(=O)c2c(Cl)cccc2Cl)C(=O)O)cc1` (10 µM) registered a morphology score in assay [1] of -0.141. Moreover, the SARS-CoV-2 infection rate in assay [2] was 102% (inactive).
The matching figures for `COc1cc2nccc(Oc3ccc(NC(=O)C4(C(=O)Nc5ccc(F)cc5)CC4)cc3)c2cc1OC` [cabozantinib] (0.833333 µM): 0.329 and 97.5% (inactive).
`C[C@]12C=CC(=O)C=C1CC[C@@H]1[C@@H]2CC[C@]2(C)OC(=O)CC[C@@H]12` [Testolactone] (10 µM): the morphology score in assay [1] was determined as 0.176. The SARS-CoV-2 infection rate in assay [2] is 80.5% (inactive).
Taken in the same sequence, the figures for `C[C@@H]1CCCN1CCc1cc2cc(-c3ccc(C#N)cc3)ccc2o1` (10 µM) were 0.44 and 80.5% (inactive).
For `COc1c(OCCCN2CCOCC2)ccc2c1N=C(NC(=O)c1cnc(N)nc1)N1CCN=C21` [copanlisib] (0.833333 µM), the morphology score in assay [1] is -0.0397. For the same molecule, the SARS-CoV-2 infection rate in assay [2] is 34% (active).
Take `Cc1ncc(-c2ccnc(Nc3ccc(S(C)(=O)=O)cc3)n2)n1C(C)C` (0.833333 µM): in assay [1], the morphology score is -0.165. In assay [2], the SARS-CoV-2 infection rate is 99.5% (inactive).
The matching figures for `c1ccc(COCCCc2c[nH]cn2)cc1` [proxyfan] (10 µM): -0.149 and 115% (inactive).
Taken in the same sequence, the figures for `CCC(C/C=C/c1ccccc1)(c1ccccc1)N(C)CC1CC1` (stereo not given) [igmesine] (10 µM) were 0.316 and 97.5% (inactive).
Regarding `CCn1c(=O)[nH]c2cc(Cl)c(Cl)cc21` (10 µM), in assay [1], the morphology score came out at 0.171. The SARS-CoV-2 infection rate in assay [2] was 83.5% (inactive).
Taken in the same sequence, the figures for `COC[C@@H](c1ccc(C(F)(F)F)cc1)N1CCN(C2(C)CCN(C(=O)c3c(C)ncnc3C)CC2)C[C@@H]1C` [vicriviroc] (10 µM) were 0.189 and 100% (inactive).
The matching figures for `CN(C)c1cc(CNCC(C)(C)C)c(O)c2c1C[C@H]1C[C@H]3[C@H](N(C)C)C(O)=C(C(N)=O)C(=O)[C@@]3(O)C(O)=C1C2=O` [omadacycline] (10 µM): 0.179 and 97.5% (inactive).
Taken in the same sequence, the figures for `CC12CCC(CC1=O)C2(C)C` (stereo not drawn) [camphor-(+)] (10 µM) were 0.101 and 107% (inactive).
`CC(O)CC(=O)O` (stereo not drawn) [beta-hydroxybutyrate] (10 µM): the morphology score in assay [1] was -0.0603. The SARS-CoV-2 infection rate in assay [2] was 116% (inactive).
Taken in the same sequence, the figures for `Cc1ccc2c(c1CCC(=O)O)CC[C@@H](NS(=O)(=O)c1ccc(Cl)cc1)C2` [terutroban] (10 µM) were 0.115 and 112% (inactive).
In assay [1], `CCN(CC)CCO[C@H]1CC[C@@]2(C)C(=CC[C@@H]3[C@@H]2CC[C@]2(C)C(=O)CC[C@@H]32)C1` (0.833333 µM) displayed a morphology score of 0.234. Also, the SARS-CoV-2 infection rate in assay [2] is 84% (inactive).
Molecule `Cc1ccc(C(=O)c2cc(O)c(O)c([N+](=O)[O-])c2)cc1` [tolcapone] (10 µM) came in with a morphology score in assay [1] of 0.192. Further, the SARS-CoV-2 infection rate in assay [2] is 110% (inactive).
Taken in the same sequence, the figures for `CC1(C)S[C@@H]2[C@H](NC(=O)Cc3ccccc3)C(=O)N2[C@H]1C(=O)O` [benzylpenicillin] (10 µM) were -0.0812 and 114% (inactive).
Turning to `Nc1nc(N)nc(-c2cc(Cl)ccc2Cl)n1` [irsogladine] (10 µM), the morphology score in assay [1] amounted to 0.168. Also, in assay [2], the SARS-CoV-2 infection rate is 94.5% (inactive).
For the molecule `CN(C)CC/C=C1/c2ccccc2COc2ccccc21` [doxepin] (10 µM), the morphology score in assay [1] came to 0.0537. Also, the SARS-CoV-2 infection rate in assay [2] is 105% (inactive).
In the case of `CS(=O)(=O)c1cccc(CNc2nc(Nc3ccc4c(c3)CCC(=O)N4)ncc2C(F)(F)F)c1` (0.833333 µM), the morphology score in assay [1] was determined as 0.138. The SARS-CoV-2 infection rate in assay [2] is 114% (inactive).
The matching figures for `Cc1ccc(/C=C2\CNC/C(=C\c3ccc(C)cc3)C2=O)cc1` (0.833333 µM): 0.168 and 93% (inactive).
